Measured values reported in PubChem BioAssay AID720519 (National Center for Advancing Translational Sciences (NCATS), 2013).
Records with an inconclusive call do not appear. Entries that show only a call come without a potency. Calls of active or inactive are those of the source. Calls follow the shape of the dose curve; as a rule, active = well fitted activation curve with a large enough effect; inconclusive = small, poorly fitted or top-dose-only effect; inactive = flat fitted curve, though single readings scatter. Square brackets hold non-standard residues; d marks the D form. Peptide text beside a SMILES is read from it. ξ: configuration not given here. ξLac(3-iPr) = CC(C)CC(O)C(=O)O; NMeV = CN[CH](C(=O)O)C(C)C; NMeA = CN[CH](C)C(=O)O; βAla = NCCC(=O)O

Test: qHTS for Inhibitors of Cell Surface uPA Generation: Confirmatory Assay for Cherry-picked Compounds
Settings: cell surface uPA activity generation, qHTS confirmation; series mostly up to 115 µM
From the text: The overall objective of this project is to perform a quantitative high throughput screen (qHTS) to identify novel compounds that inhibit the generation of cell surface urokinase activity. The urokinase plasminogen activator (uPA) is one of the two primary endogenous systems that mediate plasminogen activation into plasmin. Members of this system, including uPA and its receptor (uPAR), are overexpressed in several malignant tumors. This system plays a major role in adhesion, migration, invasion and metastasis of cancer cells. Small molecule inhibitors of the uPA system will serve as probes to understand the molecular mechanisms of the uPA cascade and better understanding the micro-environmental circumstances that facilitate the activation of plasminogen by uPA, and finally may provide novel candidate agents for anticancer drug therapy.
[…] […] Upon inhibition of the uPA activation cascade, the subsequent cell surface uPA activity-dependent translocation of LF into the cytoplasm is inhibited. ATP-Lite is used to measure intracellular ATP concentrations (measure cell viability) which remain increased if LF entry into the cytoplasm is inhibited. This validation assay was performed using a small set of cherry picked compounds. Activation of cell viability (increase in luminescence signal) due to inhibition of the cell surface uPA generation is the desired outcome of this assay.
NIH Chemical Genomics Center [NCGC]
NIH Molecular Libraries Probe Centers Network [MLPCN]
Assay Submitter (PI): Thomas Bugge, National Institute of Dental and Craniofacial Research, NIH
Cultured RAW 264.7 were dispensed into 1536-well clear bottom, white walled tissue culture plates at a density of 4000 cells/well and were incubated overnight (12-16 h) at 37 C in a 5% CO2 incubator. Serially diluted compounds (1:5 dilution) in 23 nl DMSO were added to cells (0.0024 uM to 3.83 uM final concentration). […] Compound and reagent-treated plates were incubated for 24 h at 37 C in a 5% CO2 incubator. Three microliter of PerkinElmer ATPlite was then added to each well and luminescence was detected using the PerkinElmer ViewLux plate reader for a 5 sec exposure.
Potency is read from the fitted curve at half-maximal effect.

| SMILES | Potency |
| --- | --- |
| O=c1[nH]c(=O)n(-c2ccc(Cl)cc2)c(O)c1C=Nc1ccc(S(=O)(=O)Nc2nccs2)cc1 | inactive |
| COc1ccc(-c2nn(CCC#N)cc2C(=O)Nc2cccc([N+](=O)[O-])c2)cc1OC | inactive |
| CCOC(=O)c1ccc(N=Cc2c(O)n(-c3ccc(OC)cc3)c(=S)[nH]c2=O)cc1 | inactive |
| Cc1cc(C(=O)NP(=O)(N2CCOCC2)N2CCOCC2)c(C)n1C1CC1 | inactive |
| CCCCCn1c(=O)c(C(=O)Nc2ccccn2)c(O)c2ccccc21 | inactive |
| O=c1[nH]c(=O)n(CCc2ccccc2)c(O)c1C=NC1CC1 | inactive |
| FC(F)(F)Oc1ccc(NC2=NCCCS2)cc1 | inactive |
| C[N+](C)(C)CCOC(=O)CBr | inactive |
| COc1ccc(-c2nn(CCC#N)cc2C(=O)Nc2ccccc2)cc1OC | inactive |
| c1cncc(C2CCCCN2)c1 (stereo unspecified) | inactive |
| Cc1ccc(-n2c(O)c(C=NCCN3CCNCC3)c(=O)[nH]c2=S)cc1 | inactive |
| O=P1(NCCCl)OCCCN1CCCl (stereo unspecified) | inactive |
| CCC(C)C1NC(=O)C2CCCN2C(=O)C(CC(C)C)OC(=O)CCNC(=O)C(C)N(C)C(=O)C(C(C)C)N(C)C1=O (stereo unspecified) (cyclo([ξLac(3-iPr)]PI[NMeV][NMeA][βAla]); configuration not given here) | 3.69 µM (active) |
| COCC(=O)N1Cc2ccccc2-n2nncc2C1 | inactive |
| Cc1ccccc1O | inactive |
| COC(=O)C1=C(c2cccc(OC)c2OC)C[C@@H]2CC[C@H]1N2C(=O)NC1CC1 | inactive |
| CCOc1ccc(CN2CCN(C(=O)Cc3ccccc3)CC2)cc1 | inactive |
| Cc1ncc(CN2CCCC(C(=O)c3cccc(OC(C)C)c3)C2)s1 (stereo unspecified) | inactive |
| COc1ccccc1NC(=O)N1C[C@@H]2C[C@@H](C1)c1cccc(=O)n1C2 | inactive |
| O=C(c1ccc(F)c([N+](=O)[O-])c1)N1CC2CC(C1)c1cccc(=O)n1C2 (stereo unspecified) | inactive |
| COc1ccccc1N1CCN(Cc2ccc(SC)cc2)CC1 | inactive |
